# Measurements taken from paper PMC12820563, “FoxP3 forms a head-to-head dimer in vivo and stabilizes its multimerization on adjacent microsatellites”.
# Over roughly 16,000 sequences, “rpm ratio (pull-down/input)” has its median near 0.94; the highest 2% begin near 1.7. Shown is part of a subset that was picked to be rich in the highest values.
# Target: T1, MBP-FoxP1dN (Mus musculus, UniProt P58462 326-579)
# T1 sequence: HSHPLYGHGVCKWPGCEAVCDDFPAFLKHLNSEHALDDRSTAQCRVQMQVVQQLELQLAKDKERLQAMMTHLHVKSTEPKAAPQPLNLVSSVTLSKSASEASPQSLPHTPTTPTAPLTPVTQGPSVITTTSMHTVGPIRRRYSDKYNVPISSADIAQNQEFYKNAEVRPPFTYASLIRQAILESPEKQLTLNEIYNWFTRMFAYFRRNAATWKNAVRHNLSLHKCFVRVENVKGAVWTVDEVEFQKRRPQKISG
# Test: PD-seq (MBP pull-down with sequencing); 20 mM Tris-HCl pH 7.5, 100 mM NaCl, 1.5 mM MgCl2, 0.4 uM protein, 0.1 uM dsDNA library, 30 min, room temperature, amylose pull-down; high values mean tight binding
# Conditions: protein: recombinant; tags: His6-MBP; chain copies: 2; dsDNA, one strand shown
# Method in brief: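 Binding is the reads-per-million enrichment of pull-down relative to input, pooled across replicates. For this, 0.4 µM His6-MBP-tagged mouse FoxP3 or FoxP1 fragment lacking the N-terminus, made in E. coli, was incubated with 0.1 µM Klenow-filled double-stranded degenerate DNA library for 30 min at room temperature in Tris pH 7.5 buffer with NaCl and MgCl2. Complexes bound to amylose resin were washed three times before proteinase K released the DNA for PCR barcoding and Illumina sequencing.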
row,Sequence,binding signal
1,GATGATTGTTCTCCCAGCTGATGAATTGTCACCCTCGAGTAAACAAATTTTCCTAATCTTTCTGTTCAAGCGCCATCTAC,1 RPM ratio (pull-down/input)
2,GATGATTGTTCTCCCAGCTGATGAATTTGCTGGGTCGAGTAAACAAATTTTCCTAATCTTTCTGTTCAAGCGCCATCTAC,0.859 RPM ratio (pull-down/input)
3,GATGATTGTTCTCCCAGCTGATGAATTCGACCGATCGAGTAAACAAATTTTCCTAATCTTTCTGTTCAAGCGCCATCTAC,0.823 RPM ratio (pull-down/input)
4,GATGATTGTTCTCCCAGCTGATGAATTATGATGATCGAGTAAACAAATTTTCCTAATCTTTCTGTTCAAGCGCCATCTAC,1.15 RPM ratio (pull-down/input)
5,GATGATTGTTCTCCCAGCTGATGAATTGGATGCGTCGAGTAAACAAATTTTCCTAATCTTTCTGTTCAAGCGCCATCTAC,1.29 RPM ratio (pull-down/input)
6,GATGATTGTTCTCCCAGCTGATGAATTCTGTTATTCGAGTAAACAAATTTTCCTAATCTTTCTGTTCAAGCGCCATCTAC,1.78 RPM ratio (pull-down/input)
7,GATGATTGTTCTCCCAGCTGATGAATTCTAAAGATCGAGTAAACAAATTTTCCTAATCTTTCTGTTCAAGCGCCATCTAC,0.85 RPM ratio (pull-down/input)
8,GATGATTGTTCTCCCAGCTGATGAATTGAAAGCCTCGAGTAAACAAATTTTCCTAATCTTTCTGTTCAAGCGCCATCTAC,0.795 RPM ratio (pull-down/input)
9,GATGATTGTTCTCCCAGCTGATGAATTAATCGCGTCGAGTAAACAAATTTTCCTAATCTTTCTGTTCAAGCGCCATCTAC,1.01 RPM ratio (pull-down/input)
10,GATGATTGTTCTCCCAGCTGATGAATTTGCTCCCTCGAGTAAACAAATTTTCCTAATCTTTCTGTTCAAGCGCCATCTAC,0.995 RPM ratio (pull-down/input)
11,GATGATTGTTCTCCCAGCTGATGAATTCGATCTATCGAGTAAACAAATTTTCCTAATCTTTCTGTTCAAGCGCCATCTAC,0.885 RPM ratio (pull-down/input)
12,GATGATTGTTCTCCCAGCTGATGAATTCCCCGGATCGAGTAAACAAATTTTCCTAATCTTTCTGTTCAAGCGCCATCTAC,0.788 RPM ratio (pull-down/input)
13,GATGATTGTTCTCCCAGCTGATGAATTGATGCAATCGAGTAAACAAATTTTCCTAATCTTTCTGTTCAAGCGCCATCTAC,1.96 RPM ratio (pull-down/input)
14,GATGATTGTTCTCCCAGCTGATGAATTGTATTTTTCGAGTAAACAAATTTTCCTAATCTTTCTGTTCAAGCGCCATCTAC,1.8 RPM ratio (pull-down/input)
15,GATGATTGTTCTCCCAGCTGATGAATTCGCATAATCGAGTAAACAAATTTTCCTAATCTTTCTGTTCAAGCGCCATCTAC,1.22 RPM ratio (pull-down/input)
16,GATGATTGTTCTCCCAGCTGATGAATTTTCGCGATCGAGTAAACAAATTTTCCTAATCTTTCTGTTCAAGCGCCATCTAC,0.884 RPM ratio (pull-down/input)
17,GATGATTGTTCTCCCAGCTGATGAATTGCAAATATCGAGTAAACAAATTTTCCTAATCTTTCTGTTCAAGCGCCATCTAC,1.85 RPM ratio (pull-down/input)
18,GATGATTGTTCTCCCAGCTGATGAATTTAGGACGTCGAGTAAACAAATTTTCCTAATCTTTCTGTTCAAGCGCCATCTAC,0.956 RPM ratio (pull-down/input)
19,GATGATTGTTCTCCCAGCTGATGAATTAAGATCTTCGAGTAAACAAATTTTCCTAATCTTTCTGTTCAAGCGCCATCTAC,0.868 RPM ratio (pull-down/input)
20,GATGATTGTTCTCCCAGCTGATGAATTATTGTCGTCGAGTAAACAAATTTTCCTAATCTTTCTGTTCAAGCGCCATCTAC,1.56 RPM ratio (pull-down/input)

row,Sequence,binding signal
1,GATGATTGTTCTCCCAGCTGATGAATTTTTTGGGTCGAGTAAACAAATTTTCCTAATCTTTCTGTTCAAGCGCCATCTAC,0.836 RPM ratio (pull-down/input)
2,GATGATTGTTCTCCCAGCTGATGAATTGTTATTTTCGAGTAAACAAATTTTCCTAATCTTTCTGTTCAAGCGCCATCTAC,3.47 RPM ratio (pull-down/input)
3,GATGATTGTTCTCCCAGCTGATGAATTTGGCTATTCGAGTAAACAAATTTTCCTAATCTTTCTGTTCAAGCGCCATCTAC,0.942 RPM ratio (pull-down/input)
4,GATGATTGTTCTCCCAGCTGATGAATTTGAGCTTTCGAGTAAACAAATTTTCCTAATCTTTCTGTTCAAGCGCCATCTAC,0.854 RPM ratio (pull-down/input)
5,GATGATTGTTCTCCCAGCTGATGAATTGCTGAGATCGAGTAAACAAATTTTCCTAATCTTTCTGTTCAAGCGCCATCTAC,0.969 RPM ratio (pull-down/input)
6,GATGATTGTTCTCCCAGCTGATGAATTTCCTACCTCGAGTAAACAAATTTTCCTAATCTTTCTGTTCAAGCGCCATCTAC,0.823 RPM ratio (pull-down/input)
7,GATGATTGTTCTCCCAGCTGATGAATTTTTGGTGTCGAGTAAACAAATTTTCCTAATCTTTCTGTTCAAGCGCCATCTAC,0.926 RPM ratio (pull-down/input)
8,GATGATTGTTCTCCCAGCTGATGAATTACGGCCTTCGAGTAAACAAATTTTCCTAATCTTTCTGTTCAAGCGCCATCTAC,0.977 RPM ratio (pull-down/input)
9,GATGATTGTTCTCCCAGCTGATGAATTGCTTTGTTCGAGTAAACAAATTTTCCTAATCTTTCTGTTCAAGCGCCATCTAC,1.11 RPM ratio (pull-down/input)
10,GATGATTGTTCTCCCAGCTGATGAATTACGATTGTCGAGTAAACAAATTTTCCTAATCTTTCTGTTCAAGCGCCATCTAC,1.16 RPM ratio (pull-down/input)
11,GATGATTGTTCTCCCAGCTGATGAATTAGATCGGTCGAGTAAACAAATTTTCCTAATCTTTCTGTTCAAGCGCCATCTAC,0.789 RPM ratio (pull-down/input)
12,GATGATTGTTCTCCCAGCTGATGAATTATGTGTTTCGAGTAAACAAATTTTCCTAATCTTTCTGTTCAAGCGCCATCTAC,1.51 RPM ratio (pull-down/input)
13,GATGATTGTTCTCCCAGCTGATGAATTTTTTTGATCGAGTAAACAAATTTTCCTAATCTTTCTGTTCAAGCGCCATCTAC,0.955 RPM ratio (pull-down/input)
14,GATGATTGTTCTCCCAGCTGATGAATTTTTACAATCGAGTAAACAAATTTTCCTAATCTTTCTGTTCAAGCGCCATCTAC,1.23 RPM ratio (pull-down/input)
15,GATGATTGTTCTCCCAGCTGATGAATTGTAAAAGTCGAGTAAACAAATTTTCCTAATCTTTCTGTTCAAGCGCCATCTAC,0.943 RPM ratio (pull-down/input)
16,GATGATTGTTCTCCCAGCTGATGAATTTATTATTTCGAGTAAACAAATTTTCCTAATCTTTCTGTTCAAGCGCCATCTAC,1.6 RPM ratio (pull-down/input)
17,GATGATTGTTCTCCCAGCTGATGAATTATTACTATCGAGTAAACAAATTTTCCTAATCTTTCTGTTCAAGCGCCATCTAC,1.21 RPM ratio (pull-down/input)
18,GATGATTGTTCTCCCAGCTGATGAATTAATGCGCTCGAGTAAACAAATTTTCCTAATCTTTCTGTTCAAGCGCCATCTAC,1.26 RPM ratio (pull-down/input)
19,GATGATTGTTCTCCCAGCTGATGAATTGCATTTTTCGAGTAAACAAATTTTCCTAATCTTTCTGTTCAAGCGCCATCTAC,1.69 RPM ratio (pull-down/input)
20,GATGATTGTTCTCCCAGCTGATGAATTACAAACATCGAGTAAACAAATTTTCCTAATCTTTCTGTTCAAGCGCCATCTAC,2.67 RPM ratio (pull-down/input)
